Measured values reported in PubChem BioAssay (NCATS).
Values joined by “and” are separate entries in the source; they are usually repeats but may differ in a detail not shown here. Identical values can stand only once. Records with an inconclusive call do not appear. Active and inactive are the calls of the source. Unless noted, calls come from the whole dose curve; as a rule, active = well fitted curve in either direction with a large enough effect (not every such curve was filed as active); inconclusive = small, poorly fitted or top-dose-only effect, or another doubt; inactive = flat fitted curve, though single readings scatter. Peptide text beside a SMILES is read from it.

Columns and labels:
[1] = AP1 Signaling Pathway (AID 357); settings: ME-180 AP-1-bla reporter, EGF-induced, beta-lactamase ratio, 5 h; series mostly up to 17.2 µM;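 note: ME-180 reporter cells stimulated with EGF at its EC50 level; % is set by controls: 0 for no effect and ±100 for the full control effect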
Summary of the method: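 Cells are seeded overnight, exposed to compound titrations and an EC50 level of EGF for 5 hours at 37 °C, then loaded with CCF4 dye for 2.5 hours. Beta-lactamase activity under the AP-1 element is read as a blue/green ratio.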

[2] = NFAT Signaling Pathway (AID 444); settings: Jurkat NFAT-bla M1, carbachol, beta-lactamase ratio, 5 h;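 note: carbachol stimulus at about its EC50 of 1 µM final; % is set by controls: 0 for no effect and ±100 for the full control effect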
Summary of the method: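 Read-out: CCF4 FRET ratio (460 nm/530 nm) after 1 h RT dye loading, used for %activity and AC50 from titration series. Cells: Jurkat NFAT-β-lactamase/M1 line, treated with compound plus 1 uM carbachol for 5 h, 37 °C.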

[3] = Stat Signaling Pathway (AID 446); settings: ME-180 (cervical carcinoma) SIE beta-lactamase reporter, IL-6 stimulated, 5 h; series mostly up to 17.2 µM;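 note: ME-180 cervical cancer cells given 40 pM IL-6 alongside compound; SIE-controlled beta-lactamase reporter measured as 460/530 nm FRET emission ratio; % is set by controls: 0 for no effect and ±100 for the full control effect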
Summary of the method: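 IL-6/STAT signaling read in ME-180 cells via an SIE beta-lactamase reporter. Stimulus was 40 pM IL-6 (its AC50) for 5 hrs, so both activation and inhibition register.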

[4] = target: Mitogen-activated protein kinase 10 (Mus musculus) (UniProt Q61831); experiment: JNK3 AlphaScreen Assay (AID 530); settings: JNK3 lysate, c-Jun phosphorylation; series mostly up to 57.1 µM;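 note: kinase came from lysate of stimulated human HepG2 cells; signal reports phosphorylation of biotinylated GST-cJun 1-79 at Ser73 with 10 µM ATP; % is set by controls: 0 for no effect and ±100 for the full control effect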
Summary of the method: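 Room-temperature AlphaScreen kinase assay; pre-activated HepG2 lysate as JNK3 source, biotin-GST-cJun(1-79) substrate, 10 uM ATP, compound 15 min preincubation.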

[5] = target: 3',5'-cyclic-AMP phosphodiesterase 4B (Homo sapiens) (UniProt Q07343); experiment: qHTS Assay for Inhibitors of PDE-IV (AID 607; active = well fitted activation curve with a large enough effect in the main read-out, with a control signal flat, not every such curve was filed as active; note: % of control where 0% means no effect); settings: HEK293 ACTOne CNG channel cells, membrane potential fluorescence; series mostly up to 22.9 µM
Chain of 3',5'-cyclic-AMP phosphodiesterase 4B (Homo sapiens) (Q07343 whole entry, looked up): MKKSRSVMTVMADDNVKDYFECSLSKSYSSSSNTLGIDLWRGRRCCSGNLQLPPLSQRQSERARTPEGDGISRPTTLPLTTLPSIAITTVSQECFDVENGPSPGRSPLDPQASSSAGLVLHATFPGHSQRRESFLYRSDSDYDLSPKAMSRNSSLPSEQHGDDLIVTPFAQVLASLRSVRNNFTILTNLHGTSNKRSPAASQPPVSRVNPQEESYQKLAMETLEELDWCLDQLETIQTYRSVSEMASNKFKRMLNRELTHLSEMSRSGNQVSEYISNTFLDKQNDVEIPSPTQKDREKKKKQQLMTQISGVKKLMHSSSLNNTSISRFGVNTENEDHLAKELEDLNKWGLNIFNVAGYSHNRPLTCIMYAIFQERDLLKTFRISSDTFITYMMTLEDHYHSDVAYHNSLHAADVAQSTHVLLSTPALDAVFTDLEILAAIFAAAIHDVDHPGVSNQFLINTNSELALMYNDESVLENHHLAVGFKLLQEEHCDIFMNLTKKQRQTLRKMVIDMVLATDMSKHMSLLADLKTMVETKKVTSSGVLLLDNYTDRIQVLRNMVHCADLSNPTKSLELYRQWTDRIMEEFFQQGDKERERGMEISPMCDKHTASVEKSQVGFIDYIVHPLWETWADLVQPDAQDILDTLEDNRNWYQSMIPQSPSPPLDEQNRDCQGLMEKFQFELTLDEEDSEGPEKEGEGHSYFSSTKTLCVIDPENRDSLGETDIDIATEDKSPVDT
Summary of the method: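 Live HEK293 cells with a modified cyclic nucleotide-gated (CNG) channel report intracellular cAMP via membrane-potential dye fluorescence (ex 535/em 590 nm). Endogenous PDE-IV was targeted. Compounds were tested at up to 22.9 uM final; RO 20-1724 100 uM served as control.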

[6] = target: Glucocorticoid receptor (Homo sapiens) (UniProt P04150); experiment: GR-GFP Redistribution (AID 450;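 active = compounds whose dose series gives a full or clear partial fitted curve of increased nuclear translocation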; note: potency is the fitted concentration of half-maximal effect); settings: U2OS GR-GFP nuclear translocation, laser cytometry, 2 h
Chain of Glucocorticoid receptor (Homo sapiens) (P04150 whole entry, looked up, the tested form may be a part): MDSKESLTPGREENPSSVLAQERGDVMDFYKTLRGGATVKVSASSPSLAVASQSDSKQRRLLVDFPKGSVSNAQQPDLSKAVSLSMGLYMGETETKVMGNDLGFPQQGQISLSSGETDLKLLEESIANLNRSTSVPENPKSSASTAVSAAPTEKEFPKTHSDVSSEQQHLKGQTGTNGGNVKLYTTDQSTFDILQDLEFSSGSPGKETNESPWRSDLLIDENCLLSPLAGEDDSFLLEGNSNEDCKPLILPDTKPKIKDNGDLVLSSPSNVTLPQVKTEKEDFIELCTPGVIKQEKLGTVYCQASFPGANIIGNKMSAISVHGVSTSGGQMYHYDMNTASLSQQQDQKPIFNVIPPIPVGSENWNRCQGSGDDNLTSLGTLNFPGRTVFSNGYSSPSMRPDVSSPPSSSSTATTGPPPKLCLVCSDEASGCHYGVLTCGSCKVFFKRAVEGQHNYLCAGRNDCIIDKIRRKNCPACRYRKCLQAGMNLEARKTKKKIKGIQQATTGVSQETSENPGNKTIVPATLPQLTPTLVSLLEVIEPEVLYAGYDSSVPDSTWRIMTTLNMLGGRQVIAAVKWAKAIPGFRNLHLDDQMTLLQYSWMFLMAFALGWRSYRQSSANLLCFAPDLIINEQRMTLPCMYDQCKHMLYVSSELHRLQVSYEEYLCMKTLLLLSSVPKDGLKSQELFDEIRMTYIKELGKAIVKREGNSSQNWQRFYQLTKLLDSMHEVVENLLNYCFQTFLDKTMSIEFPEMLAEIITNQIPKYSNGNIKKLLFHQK

[7] = Cell Viability - Jurkat (AID 426;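 active = dose-dependent loss of cell ATP signal giving a full or clear fitted curve, ranked by lower potency value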;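 note: potency is the fitted concentration of half-maximal effect; cells exposed to compound for 40 hours at 37 °C before ATP read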); settings: qHTS
Summary of the method: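 Seed 5000 Jurkat E6-1 cells/well; add compound; incubate 40 hr at 37 °C; add CellTiter-Glo; wait 20 min at room temperature; read luminescence. Fit concentration-response with Hill equation for AC50.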

[8] = Cell Viability - Hek293 (AID 427;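 active = compounds whose dose-response curve shows a full or clear partial loss of cell viability, called from curve shape rather than a numeric limit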;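 note: potency is the fitted concentration of half-maximal effect; cells exposed to compound for 40 hours at 37 °C before reading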); settings: qHTS
Summary of the method: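 AC50 values derive from Hill-modelled concentration-response of ATP-based luminescence, normalized between DMSO-only and 100 uM tamoxifen controls. Cells were exposed in complete culture medium for 40 hr at 37 °C before detection.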

[9] = Cell Viability - HepG2 (AID 433; calls by dose curve;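 note: potency is the fitted concentration of half-maximal effect; potency for ATP loss meaning cytotoxicity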); settings: qHTS
Summary of the method: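 HepG2 hepatocellular carcinoma cells (1500/well) were treated with compounds for 40 h at 37 °C in complete medium; intracellular ATP was read by CellTiter-Glo luminescence. Data were normalized to DMSO and 100 uM tamoxifen, and AC50 came from Hill fits.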

[10] = Cell Viability - SK-N-SH (AID 435; calls by dose curve;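 note: potency is the fitted concentration of half-maximal effect; compound exposure lasted 40 h at 37 °C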); settings: SK-N-SH neuroblastoma cell viability qHTS
Summary of the method: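 SK-N-SH human neuroblastoma cells (1500/well) were exposed to compounds in complete medium for 40 h at 37 °C, and intracellular ATP was then measured by CellTiter-Glo luminescence. AC50 was taken from Hill fits, normalized to DMSO and 100 uM tamoxifen.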

[11] = Cell Viability - N2a (AID 540; active = well fitted curve in the direction sought with a large enough effect; an effect the other way counts as inactive or inconclusive; note: nearly all actives have a fitted effect of over 45% in size; note: potency is the fitted concentration of half-maximal effect;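 for activity change, negative = cytotoxicity: plate controls were DMSO alone for no effect and tamoxifen control for full effect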); settings: N2a mouse neuroblastoma cell viability; activity change, negative = cytotoxicity: at 92.2 µM (top of the series)
Summary of the method: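 First, 1500 N2a cells per well incubate 5 hr at 37 °C; next, compounds are added and incubated 40 hr at 37 °C; finally CellTiter-Glo is added and luminescence read after 20 min, with AC50 derived by Hill modeling.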

[12] = Cell Viability - NIH 3T3 (AID 541; active = well fitted curve in the direction sought with a large enough effect; an effect the other way counts as inactive or inconclusive; note: nearly all actives have a fitted effect of over 25% in size; note: potency is the fitted concentration of half-maximal effect;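 for activity change, negative = cytotoxicity: plate controls were DMSO alone for no effect and tamoxifen positive control for full effect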); settings: NIH 3T3 cell viability, qHTS; series mostly up to 92.2 µM
Summary of the method: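 AC50 values reflect concentration-dependent loss of intracellular ATP in NIH 3T3 cells after 40 hr treatment in complete culture medium, quantified by luciferase-based luminescence.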

[13] = Cell Viability - HUV-EC-C (AID 542; active = well fitted curve in the direction sought with a large enough effect; an effect the other way counts as inactive or inconclusive; note: nearly all actives have a fitted effect of over 35% in size; note: potency is the fitted concentration of half-maximal effect); settings: HUV-EC-C endothelial cell viability, qHTS; series mostly up to 92.2 µM
Summary of the method: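 Decrease in cellular ATP, quantified by luciferase luminescence, reflects toxicity in normal human vascular endothelial HUV-EC-C cells given compound for 40 hr in complete culture medium. Values are AC50s from concentration-response curves.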

[14] = Cell Viability - H-4-II-E (AID 543; active = well fitted curve in the direction sought with a large enough effect; an effect the other way counts as inactive or inconclusive; note: nearly all actives have a fitted effect of over 35% in size; note: potency is the fitted concentration of half-maximal effect); settings: H-4-II-E rat hepatoma viability; series mostly up to 92.2 µM
Summary of the method: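 Here, cytotoxicity is measured in the rat hepatoma line H-4-II-E as loss of intracellular ATP after 40 hr compound treatment, detected by luciferase luminescence.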

[15] = Cell Viability - SH-SY5Y (AID 544; active = well fitted curve in the direction sought with a large enough effect; an effect the other way counts as inactive or inconclusive; note: nearly all actives have a fitted effect of over 55% in size; note: potency is the fitted concentration of half-maximal effect); settings: SH-SY5Y neuroblastoma cell viability; series mostly up to 92.2 µM
Summary of the method: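 Cytotoxicity is scored as a concentration-dependent fall in intracellular ATP in human SH-SY5Y cells treated 40 hr in complete culture medium. Potency is expressed as AC50 from a Hill equation fit.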

[16] = Cell Viability - Renal Proximal Tubule (AID 545; active = well fitted curve in the direction sought with a large enough effect; an effect the other way counts as inactive or inconclusive; note: nearly all actives have a fitted effect of over 40% in size; note: potency is the fitted concentration of half-maximal effect;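 for activity change, negative = cytotoxicity: 0% = DMSO only and -100% = 100 µM tamoxifen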); settings: renal proximal tubule cells viability, primary cells of rat origin; series mostly up to 91.7 µM
Summary of the method: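 Primary rat renal proximal tubule cells (1000/well) were treated with compounds for 40 hr at 37 °C in complete medium. Intracellular ATP was measured by CellTiter-Glo luminescence, and AC50 values came from Hill-equation fits of concentration-response data.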

[17] = Cell Viability - Mesenchymal (AID 546; active = well fitted curve in the direction sought with a large enough effect; an effect the other way counts as inactive or inconclusive;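 note: cells exposed to compound for 40 hours before reading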; note: potency is the fitted concentration of half-maximal effect;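 for activity change, negative = cytotoxicity: 0% = DMSO only and -100% = 100 µM tamoxifen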); settings: mesenchymal cells viability, qHTS; series mostly up to 91.7 µM
Summary of the method: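 AC50 values reflect the drop in intracellular ATP in a human kidney mesenchymal line derived from normal glomeruli. Treatment lasts 40 hr at 37 °C in complete medium, and the signal comes from CellTiter-Glo luminescence.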

[18] = target: Glucocorticoid receptor (Homo sapiens) (UniProt P04150); experiment: GR-EFC Redistribution (AID 451; calls by dose curve; note: potency is the fitted concentration of half-maximal effect); settings: CHO-K1 GR-EFC translocation, beta-gal luminescence, 2 h
Summary of the method: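 Translocation of GR-ED fusion to nuclear EA restores b-gal, read by luminescence after 1 h room-temperature detection. Engineered CHO-K1 biosensor cells, 1,000/well, exposed 2 h at 37 C to titrations up to 46 uM final.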

[19] = Cell Viability - BJ (AID 421; calls by dose curve;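 note: potency is the fitted concentration of half-maximal effect; cells exposed to compound for 40 hours at 37 °C before readout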); settings: BJ fibroblast viability, qHTS
Summary of the method: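 Quantitative HTS: ATP depletion in BJ cells after 40 hr compound exposure in complete culture medium, detected with CellTiter-Glo; AC50 from standard Hill fits.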

O=C(O)c1cc(=O)c2c(OCC(O)COc3cccc4oc(C(=O)O)cc(=O)c34)cccc2o1
inactive: outcome [1] | activity change, negative = inhibition ([2]; at 17.2 µM (top of the series)) -1.1% and -27.1% | outcome [3] | Potency [4] | outcome [5]

CN(C)CCCC1(c2ccc(F)cc2)OCc2cc(C#N)ccc21 (stereo not given)
inactive: outcome [1] | outcome [3] | Potency [6] > 20.6 µM

CN1CCC(=C2c3ccccc3CCc3sccc32)CC1
inactive: outcome [3] | Potency [4]

CN(C)c1ccc2nc3ccc(=[N+](C)C)cc-3sc2c1
active: Potency [7] 14.2 µM | Potency [8] 35.6 µM | Potency [9] 4.17 µM | Potency [10] 10.9 µM | Potency [11] 2.51 µM | Potency [12] 0.631 µM | Potency [13] 2.51 µM | Potency [14] 7.94 µM | Potency [15] 15.8 µM | Potency [16] 31.6 µM | Potency [17] 31.6 µM

Cc1nc2n(c(=O)c1CCN1CCC(c3noc4cc(F)ccc34)CC1)CCCC2
inactive: outcome [1] | outcome [3] | Potency [4] | outcome [5]

CC(C)c1ccc2c(c1)c(SC(C)(C)C)c(CC(C)(C)C(=O)O)n2Cc1ccc(Cl)cc1
inactive: Potency [6] > 46 µM | Potency [18] > 46 µM | Potency [4] | outcome [5]

COC(=O)[C@H](Cc1ccccc1)NC(=O)[C@@H](N)CC(=O)O (H-Asp-Phe-OMe)
inactive: Potency [19] > 92 µM | Potency [7] > 92 µM | Potency [8] > 92 µM | Potency [9] > 92 µM | Potency [10] > 92 µM | Potency [4] | Potency [11] | Potency [12] | Potency [13] | Potency [14] | Potency [15] | Potency [16] | Potency [17]

CCCCC(CC)COC(=O)C(C#N)=C(c1ccccc1)c1ccccc1 (stereo not given)
inactive: Potency [19] > 92 µM | Potency [7] > 92 µM | Potency [8] > 92 µM | Potency [9] > 92 µM | Potency [10] > 92 µM | Potency [13] | Potency [15] | Potency [16] | Potency [17]

Cc1cccc(CN2CCN(C(c3ccccc3)c3ccc(Cl)cc3)CC2)c1 (stereo not given)
inactive: outcome [1] | outcome [3] | Potency [6] > 20.6 µM

Cc1cc(O)c2c(c1)C(=O)c1cc(O)cc(O)c1C2=O
active: Potency [10] 35 µM | activity change, negative = cytotoxicity [11] -117% | Potency [13] 31.6 µM | Potency [14] 63.1 µM
inactive: Potency [19] > 92 µM | activity change, negative = inhibition ([2]; at 38 µM (top of the series)) 7.8% | Potency [6] > 46 µM | Potency [18] > 46 µM | Potency [16] | outcome [5]

CCOC(=O)C1=C(O)C(=O)N(Cc2ccccc2)C1
inactive: Potency [6] > 46 µM | Potency [18] > 46 µM

Cc1cc(=O)oc2cc(O)ccc12
inactive: outcome [1] | outcome [3] | Potency [4] | outcome [5]

NCCCCNCCCN
inactive: outcome [1] | activity change, negative = inhibition ([2]; at 38 µM (top of the series)) -4.2% | Potency [6] > 46 µM | Potency [18] > 46 µM | Potency [4] | outcome [5]

CC(C)(S)[C@@H](N)C(=O)O
inactive: outcome [1] | outcome [3] | Potency [6] > 20.6 µM

C[C@H](Cc1ccc(O)c(O)c1)[C@@H](C)Cc1ccc(O)c(O)c1
inactive: Potency [6] > 46 µM | Potency [18] > 46 µM | outcome [5]

Cc1cc2cc3c(C)cc(=O)oc3c(C)c2o1
inactive: outcome [1] | Potency [4] | outcome [5]
